Only some compounds are listed: those with a hit (about 2.4% of all), similar ones and a draw of the others.
TRHR ag: qHTS for Small Molecule Agonists and Allosteric Enhancers of Human TRH Receptor: Primary Screen for Agonists. activation, % at 2 µM. TRHR cells, calcium flux fluo-8, FDSS agonist mode. actives 0.18% (n = 360,000). Thyrotropin-releasing hormone receptor (Homo sapiens), P34981; in the data active = activation above about 30%
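Agonist-mode FDSS calcium read (Ex 480/Em 530, 1 s cycles) in 1536-well TRHR cells with fluo-8 dye, after 10-cycle baseline and 23 nL compound addition; TRH at EC20 (10 nM final) added afterwards for the enhancer phase.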
GLP1R cytotox: qHTS of GLP-1 Receptor Inverse Agonists: Cytotox Screen. HEK293 cAMP-luciferase reporter cells, luminescence, 24 h. Potency, µM (highest dose often 38.3 µM), most hits filed as inhibitors. actives 0.13% (n = 410,000). AID 624418, 2012;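 note: loss of luciferase light is scored as toxicity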
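Quantitative HTS format, 1536 wells, 200 cells/uL seeded. Compounds: 23 nL, 24 h, 37 °C. Detection: luciferase reagent, luminescence at 12 min RT; decreased signal taken as cytotoxic.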
PTHR1 agonist: qHTS for PTHR1 Agonists: Primary Screen. HEK293 GP2 PTHR1 cells, GloSensor cAMP luminescence, 1 h. Potency, µM (series often up to 115 µM), actives largely listed as activators. actives 0.075% (n = 410,000); note: nearly all actives have a fitted effect of over 55% in size
Target sequence (Q03431 whole entry, looked up): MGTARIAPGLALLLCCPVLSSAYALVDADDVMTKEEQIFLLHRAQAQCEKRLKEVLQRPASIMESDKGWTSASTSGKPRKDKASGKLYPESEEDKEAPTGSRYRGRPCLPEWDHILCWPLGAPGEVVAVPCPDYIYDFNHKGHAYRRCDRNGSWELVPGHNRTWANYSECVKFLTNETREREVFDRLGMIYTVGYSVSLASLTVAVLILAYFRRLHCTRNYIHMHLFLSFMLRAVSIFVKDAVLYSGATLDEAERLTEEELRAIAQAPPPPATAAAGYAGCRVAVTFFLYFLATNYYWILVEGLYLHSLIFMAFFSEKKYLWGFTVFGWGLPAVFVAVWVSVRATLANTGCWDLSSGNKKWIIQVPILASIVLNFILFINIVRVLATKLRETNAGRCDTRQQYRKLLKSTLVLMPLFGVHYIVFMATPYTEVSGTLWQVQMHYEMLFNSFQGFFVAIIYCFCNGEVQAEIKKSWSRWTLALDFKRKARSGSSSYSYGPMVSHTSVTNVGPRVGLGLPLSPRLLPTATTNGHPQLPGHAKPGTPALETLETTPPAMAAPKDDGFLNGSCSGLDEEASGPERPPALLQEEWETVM
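HEK-293-derived GP2 cells expressing PTHR1 and a GloSensor cAMP reporter, 3,000/well, plated overnight, given luciferin plus IBMX (each 0.5 mM as added) for 1 h at 37 °C, then compound for 1 h at 37 °C. Luminescence was read after 15 min at room temperature.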
GLP1R ag: qHTS of GLP-1 Receptor Agonists | Glucagon-like peptide 1 receptor (Homo sapiens), P43220 | HEK293 GLP-1R CRE-luciferase, luminescence, 4-6 h; cells express a hypersensitive GLP-1R form | Potency, µM (titrated, usually from 45.6 µM), usual class: activators | actives 0.007% (n = 380,000) | AID 624172, 2012
TRHR PAM: qHTS for Small Molecule Agonists and Allosteric Enhancers of Human TRH Receptor: Primary Screen for Enhancers; Thyrotropin-releasing hormone receptor (Homo sapiens), P34981; TRHR cells, fluo-8 calcium fluorescence, EC20 TRH enhancement; enhancement, % at 2 µM; actives 0.66% (n = 360,000); AID 493056, 2011; in the data active = enhancement above about 30%
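Enhancer read-out: after compound pinning and an initial kinetic agonist-mode read, an EC20 of TRH (10 nM final) was injected and fluo-8 calcium signal (Ex 480/Em 530) followed at 1 s/cycle for 100 cycles in TRHR-expressing cells.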
GLP1R inv ag: qHTS of GLP-1 Receptor Inverse Agonists (Inhibition Mode); Glucagon-like peptide 1 receptor (Homo sapiens), P43220; HEK293 GLP-1R CRE-luciferase, luminescence, 24 h; GLP-1R form is constitutively active; Potency, µM (titrated, usually from 38.3 µM), usual class: inhibitors; actives 1.6% (n = 410,000); note: nearly all actives have a fitted effect of over 55% in size
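HEK293 cells stably co-expressing a cAMP-responsive luciferase reporter and constitutively active GLP-1R were seeded, incubated 12 h, then exposed to compounds for 24 h at 37 C. Luminescence was read 12 min after detection reagent; inverse agonists lower signal.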
Of the large screens only hits and unclear results are named; the others gave an inactive call. Unless noted, calls come from the whole dose curve; as a rule, active = well fitted curve in the direction sought with a large enough effect; inconclusive = small, poorly fitted or top-dose-only effect, or another doubt; inactive = no such curve, though single readings can be large; an effect the other way counts as inactive or inconclusive.

Cc1c(C(=O)N/N=C/c2cccnc2)sc(=S)n1C	none
CCC(=O)Nc1ccc(-c2ccc(N3CCC(C)CC3)nn2)cc1	GLP1R inv ag 7.94µM
CCc1ccc2[nH]c(=O)c(CN(Cc3ccccc3)C(=O)Nc3ccccc3OC)cc2c1	GLP1R cytotox inconclusive, GLP1R inv ag 3.55µM
Cc1cccc(NCc2ccccc2OCc2ccccc2F)c1	GLP1R inv ag 10µM
COc1ccc(-c2cc(C(F)(F)F)nc(SCC(=O)NCc3ccc(F)cc3)n2)cc1	none
O=C(NNC1=NS(=O)(=O)c2ccccc21)c1ccc([N+](=O)[O-])cc1	TRHR PAM 30.4
COc1cc(CNCCN2CCOCC2)ccc1OCc1cccc(Cl)c1	GLP1R inv ag inconclusive
CCO[C@@H]1OC(C(=O)Nc2ccccc2)=C[C@H](c2ccc(C(F)(F)F)cc2)[C@H]1CCCO	GLP1R inv ag 4.5µM
COc1cc(NC(=O)CCc2c(C)nc3cc(-c4ccccc4)nn3c2C)cc(OC)c1OC	none
CCCOc1ccc(N2C(=O)CC(N(C(=O)c3ccco3)c3ccc(OCCC)cc3)C2=O)cc1 (configuration not stated)	none
Nc1ccccc1Nc1cc(-c2cccc(Cl)c2)nn1-c1ccccc1	GLP1R inv ag 10µM
CCCN=C1NC(=O)C(CC(=O)NCCc2ccccc2)S1 (configuration not stated)	none
CCCCCCC1CCC(C(=O)Nn2c(C)nc3ccccc3c2=O)CC1 (configuration not stated)	GLP1R inv ag inconclusive
CC1(C(=O)NS(=O)(=O)c2cccc(C#N)c2)CCN1C(=O)CC1CC1 (configuration not stated)	none (no result: TRHR ag, TRHR PAM)
CCOc1ccc(NC(=O)CCc2c(C)nc3c(-c4ccccc4)c(C)nn3c2C)cc1	TRHR PAM 47.8
Fc1ccc(-c2nnc(NC3=NCCCCC3)o2)cc1	GLP1R inv ag 1µM
CN(C)CCN(C(=O)c1ccc(S(=O)(=O)N2CCCC2)cc1)c1nc2ccc(Br)cc2s1	GLP1R inv ag 5.62µM
Cc1ccc(C(=O)Nc2nc(C(C)(C)C)cs2)s1	GLP1R inv ag inconclusive
CCCN(CCC)C(=O)Cc1coc2ccc3ccccc3c12	GLP1R inv ag 8.9µM
COc1ccc(C(OCC(O)CNC(C)c2ccccc2)c2ccc(OC)cc2)cc1 (configuration not stated)	GLP1R cytotox inconclusive, GLP1R inv ag 10µM
CC(C)Oc1ccc(C(=O)NC2CCCCC2)cc1	none
Cc1cccc2cc(CN(CC3CCCO3)C(=O)c3ccco3)c3nnnn3c12 (configuration not stated)	none (no result: GLP1R cytotox, PTHR1 agonist, GLP1R ag, GLP1R inv ag)
CN1CCN(C(CNS(=O)(=O)c2ccc(Br)cc2)c2ccc3c(c2)OCO3)CC1 (configuration not stated)	GLP1R inv ag 10µM
CCc1ccccc1NC(=O)C1(S(=O)(=O)c2ccc(Cl)cc2)CC1	GLP1R inv ag inconclusive (no result: GLP1R ag)
CCN(CC)c1ccc2cc(-c3nnc(-c4ccncc4)o3)c(=O)oc2c1	TRHR ag 285
CC(C)(C)OC(=O)n1cc(/C=N/NC(=O)c2ccco2)c2ccccc21	TRHR PAM 30.9
Fc1cccc(-c2cc3nc(-c4ccccc4)cc(N4CCC5(CC4)OCCO5)n3n2)c1	GLP1R inv ag inconclusive
CCN(CC)c1ncnc2c1ncn2[C@H]1CN(Cc2ccncc2)C[C@@H](CO)O1	none (no result: TRHR ag, TRHR PAM)
O=C(OCC(=O)N(CCc1ccccc1)Cc1ccccc1)c1ccccc1NCCO	GLP1R inv ag 10µM
